# Rows were chosen to be rich in hits. Some 7.3% of all compounds tested hit in one or more screens of this group.
# VACV Venus inh – qHTS for Stage-Specific Inhibitors of Vaccinia Orthopoxvirus: Venus Reporter Primary qHTS; Potency, µM (highest dose often 36.5 µM), without a hit: at the top dose activity change, negative = inhibition, hits mostly inhibitors; Vaccinia virus Venus reporter expression, fluorescence; actives 0.46% (n = 330,000); calls by dose curve; tested in A549 cells; also: potency is read from the fitted curve at half-maximal effect; nearly all actives have a fitted effect of over 30% in size
# FMDV inh – High Throughput Screening for Foot and Mouth Disease Virus Antivirals | FMDV antiviral cell-based qHTS | Potency, µM (series often up to 57.9 µM), for inactives: at the highest dose activity change, negative = inhibition, usual class: inhibitors | actives 1.2% (n = 410,000) | AID 1159524, 2015; calls by dose curve; tested in HEK293T cells; also: read-out not given here; potency is read from the fitted curve at half-maximal effect; nearly all actives have a fitted effect of over 45% in size
# Vaccinia mCherry – qHTS for Stage-Specific Inhibitors of Vaccinia Orthopoxvirus: mCherry Reporter Primary qHTS; Vaccinia virus mCherry reporter infection, fluorescence; actives 0.63% (n = 310,000); Potency, µM (series often up to 36.5 µM), without a hit: at the top dose activity change, negative = inhibition, most hits filed as inhibitors; calls by dose curve; tested in A549 cells; also: potency is read from the fitted curve at half-maximal effect; nearly all actives have a fitted effect of over 35% in size
# HCV inh – qHTS Assay for Inhibitors of Hepatitis C Virus (HCV); Huh7.5.1 HCVcc-Cre infection, luciferase reporter, 44 h; Potency, µM (doses to about 41.8 µM), without a hit: at the top dose activity change, negative = inhibition, hits mostly inhibitors; actives 3.4% (n = 340,000); AID 651820, 2012; active = well fitted inhibition curve with a large enough effect; inconclusive = small, poorly fitted or top-dose-only effect, or another doubt; inactive = no such curve, though single readings can be large or run the other way; also: potency is read from the fitted curve at half-maximal effect
#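 Cells (1,000/well) were plated 4 h before compound, then infected with HCVcc-Cre virus (~0.5 moi). After 44 h further culture, infection was read as luciferase luminescence following a 15 min substrate incubation at room temperature.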
# HCMV antiviral – qHTS Assay for inhibitors of the human cytomegalovirus (HCMV). HFF cells, HCMV-luciferase reporter, 72 h; active compounds read low. activity change, negative = inhibition, % at 57.5 µM. actives 4.5% (n = 410,000); in the data active = activity change below about -60%; inconclusive = no clear call, values can overlap the other calls; inactive = above about -39%
#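 Luciferase read-out from HCMV-luciferase-infected HFFs (MOI 1 PFU/cell) 72 h post infection at 37C; compounds added after 16 h cell attachment; activity normalized between buffer-only basal and Salinomycin (10uM) inhibitor controls.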
# Numbers without * were called inactive; i = inactive; ? = inconclusive; . = not tested or not shown; ! = not active in a repeat; [ ] = another dose, or the depositor's remark. % is scaled to controls: 0 for no effect and ±100 for the full control effect.
SMILES,VACV Venus inh,FMDV inh,Vaccinia mCherry,HCV inh,HCMV antiviral
Nc1ccc(CCCC(=O)NCc2cccnc2)cc1,-25.3%,-15.4%,i,.,-5.7
COCc1cc([C@@H]2C[C@H]3CN(c4ccccc4)C(=O)[C@]34CCCN24)ccc1OC,-16.2%,11.2%,-8.2%,7.5%,-94.0*
CCCCNC(=S)Nc1ccc(SC(F)F)cc1,-26.4%,0.0%,-22.7%,11.2µM*,-0.2
CC(=O)Nc1cccc(NC(=O)CSc2nccn2Cc2ccco2)c1,-5.1%,-26.6%,-10.9%,-25.2%,-70.4*!
O=C(CSc1nc2c([nH]c3ccccc32)c(=O)n1-c1cccc(C(F)(F)F)c1)N1CCc2ccccc21,-22.0%,-10.6%,-17.0%,.,33.7
Cc1ccc(/C=C2\SC(=S)N(CCCC(=O)Nc3cccnc3)C2=O)cc1,-2.9%,?,-17.2%,0.4%,.
O=C1C2C(c3ccccc3)CC=CC2[C@H](c2ccc(C(F)(F)F)cc2)N1Cc1ccccc1 (some centres not stated),?,0.0%,-19.7%,-18.0%,-84.5*
O=C(COc1ccc2c(-c3ccccc3)cc(=O)oc2c1)NCc1ccccn1,-7.5%,-17.0%,4.2%,11.7%,0.6
COCCNC(=O)CN1C(=O)CCn2nc(-c3cn(C)c4ccccc34)cc21,-0.6%,6.2%,i,.,8.9
Cc1cccc2sc(NC(=O)c3ccc(OCC4CCCO4)cc3)nc12 (configuration not stated),-9.3%,?,-1.9%,?,0.0
O=C(CSc1nc2c(cnn2-c2ccc(F)cc2)c(=O)[nH]1)Nc1ccc(Br)cc1,4.4%,-4.1%,-5.9%,.,1.8
Cc1ccc(C(=O)Nc2ccon2)cc1S(=O)(=O)N1CCCCCC1,.,15.1%,.,?,-100.7*
CCN(CC)c1ccc(/C=C2\C(=O)N(c3nnc(C)c(=O)[nH]3)N=C2C)cc1,-13.9%,28.2µM*,-3.0%,14.4%,-21.8
CC(Oc1ccc2c(-c3ccccc3)cc(=O)oc2c1)C(=O)NC(Cc1c[nH]c2ccc(O)cc12)C(=O)O (configuration not stated),-7.8%,5.8%,4.4%,1.1%,-76.7*
CCN(Cc1cc(=O)oc2cc(C)ccc12)c1ccccc1,.,?,.,22.4µM*,4.1
Cn1c(=O)c(C(=O)CCl)c(N)n(Cc2ccccc2)c1=O,12.6µM*,?,?,?,25.6
COc1ccc([C@@H]2C[C@H]3CN(c4ccccc4)C(=O)[C@]34CCCN24)c(OC)c1OC,.,-9.7%,.,23.9%,-36.6
CCOC(=O)CCc1c(C)nc2c(c(C)nn2-c2ccccc2)c1C,.,-14.6%,.,6.3%,?
Cc1ccc2oc(-c3ccc(C)c(NC(=O)COc4ccccc4C)c3)nc2c1,-20.7%,.,-7.8%,.,.
CN(C)S(=O)(=O)c1ccc(/C(O)=C2/C(=O)C(=O)N(Cc3cccnc3)C2c2ccco2)cc1 (configuration not stated),-10.6%,-18.1%,.,5.0%,-67.4*
O=C(CSc1n[nH]c(-c2ccccc2Cl)n1)NCc1ccc(F)cc1,-14.2%,-17.5%,-6.0%,.,-2.9
CCOC(=O)c1cnc2c(C)cc(Cl)cc2c1N1CCN(C)CC1,-4.1%,-23.5%,-16.8%,-23.3%,-62.0*
Cc1ccc(-c2ccc(/C=C3\C(=O)ON=C3c3ccccc3)o2)c([N+](=O)[O-])c1,.,-8.9%,.,?,-94.5*
CC#CC#Cc1cccc(=O)o1,-19.8%,-25.6%,-19.2%,?,-88.9*
COc1ccc(CN(C(=O)Nc2cc(C)ccc2C)C2CCN(C(C)=O)CC2)cc1,-7.6%,-6.5%,-12.0%,.,-5.9
SMILES,VACV Venus inh,FMDV inh,Vaccinia mCherry,HCV inh,HCMV antiviral
COc1ccc(-c2cc(C)no2)cc1S(=O)(=O)NCc1cccs1,-22.8%,12.3%,?,.,0.0
CCn1c(=N)n(CCOc2ccc(Br)cc2)c2ccccc21,-15.3%[7.34 µM],?,i[7.34 µM],.,-101.2*
Cc1ccc(-n2nnc(C(=O)Nc3cc(F)ccc3F)c2C)cc1F,-21.8%,28.5%,-21.7%,.,83.2
COc1ccc(-c2oc3ccccc3c2C#CC(C)(C)O)cc1,-29.2%,-9.8%,?,7.94µM*,1.1
CCC[C@@H](CN1CCC[C@H]1CN1C(N)=NC[C@H]1CC(C)C)N1C[C@@H]([C@H](C)CC)N(CCCC2CCCC2)C1=N,-5.0%,-20.4%,-0.7%,2.82µM*,-29.3
CC(C)(C)c1ccc(/C=C(\c2nc3ccccc3[nH]2)S(=O)(=O)c2ccccc2)cc1,?,20µM*,14.1µM*,11.2µM*,.
CC1CN(C(=O)c2cccc(COc3ccc(Br)cc3)c2)CC(C)O1 (configuration not stated),-25.8%,-15.3%,-32.0%,?,-77.7*
COC(=O)[C@@H]1CC[C@@](C)(c2ccc(OC)cc2)C1(C)C,-2.3%,-12.8%,i,16.7%,-25.1
O=C(Nc1ccncc1)c1c(Cl)cccc1Cl,.,-1.9%,.,-15.4%,-65.8*
CCOC(=O)c1c(NC(=O)COc2cccc3c2CCN(Cc2ccc(F)cc2)C3=O)sc2c1CCC2,.,.,.,2.3%,.
COc1ccccc1/C=C/CN1CCC(Oc2cc(C(=O)NC3CC3)ccc2OC)CC1,.,-0.6%,.,3.4%,0.0
CC[n+]1c(/C=C2/C=C(C)CC(C)(C)C2)sc2ccc(OC)cc21,3.9%,20µM*,.,?,-86.5*
CCN1CCC[C@H]1CNC(=O)c1cc(S(N)(=O)=O)ccc1OC,-6.8%,-12.1%,-20.0%,.,.
CC(C)(O)C(=O)NNC(=S)Nc1cccc(C(F)(F)F)c1,.,-13.9%,.,13.2%,-32.5
O=C(c1ccoc1)N1CCN(c2cc(-c3ccccc3)nc3cc(-c4ccccc4)nn23)CC1,?,35.5µM*,?,.,-98.1*
COc1ccc(-c2cccc(C3CC=CC4C3C(=O)N(Cc3ccccc3)C4c3ccc(C(F)(F)F)cc3)c2)cc1 (configuration not stated),-10.2%,-10.6%,-3.9%,-6.2%,-67.3*
CCOc1ccc(NC(=O)c2ccccc2NC(=O)CN(C)CC(=O)Nc2ccc(C)cc2)cc1,-18.9%,?,.,-14.3%,-34.1
O=C(CN1CCCC1)Nc1ccc(-c2nc3cc(NC(=O)CN4CCCC4)ccc3o2)cc1,.,37.6%,.,?,-100.0*
C/C(=N\Nc1nc(C)cc(-c2ccccc2)n1)c1cccc(N)c1,.,-4.9%,.,6.31µM*,-34.4
COc1ccc(CCNC(=O)c2ccc3c(c2)N=C(C)c2ccccc2S3)cc1OC,-18.6%,0.0%,-18.1%,.,-34.3
c1ccc(CNc2nc(CN3CCOCC3)nc3scc(-c4ccccc4)c23)cc1,6.9%,-2.9%,-13.0%,0.1%,-0.2
O=S(=O)(c1ccccc1C(F)(F)F)N1CCN(c2nc(-c3ccccc3)nc3ccccc23)CC1,-14.0%,.,-13.7%,.,.
C=CCN1C(c2ccc(OCC)cc2)=CS/C1=C(\C#N)c1nnc2n1CCCCC2,-21.1%,?,-22.9%,?,-60.2*
CC1(C)C2CCC1(C)C(SC(=N)N)C2 (configuration not stated),-17.6%,-17.1%,i,?,-8.6

# Source: PubChem (National Center for Advancing Translational Sciences (NCATS))
